Compound activity from PubChem.
KCNQ2 inh: KCNQ2 (rat) channel inhibition | B-score at 10 µM | AID 2156 | 310,000 compounds, 1.1% hits | CHO-K1 KCNQ2, FluxOR thallium flux, 20 min; stronger effect = lower value;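 active = fluorescence ratio B-score at most minus 3 library SDs, with starting brightness B-score within 2 library SDs, cut at about -5.5 in these data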
Target sequence (O88943 whole entry, looked up): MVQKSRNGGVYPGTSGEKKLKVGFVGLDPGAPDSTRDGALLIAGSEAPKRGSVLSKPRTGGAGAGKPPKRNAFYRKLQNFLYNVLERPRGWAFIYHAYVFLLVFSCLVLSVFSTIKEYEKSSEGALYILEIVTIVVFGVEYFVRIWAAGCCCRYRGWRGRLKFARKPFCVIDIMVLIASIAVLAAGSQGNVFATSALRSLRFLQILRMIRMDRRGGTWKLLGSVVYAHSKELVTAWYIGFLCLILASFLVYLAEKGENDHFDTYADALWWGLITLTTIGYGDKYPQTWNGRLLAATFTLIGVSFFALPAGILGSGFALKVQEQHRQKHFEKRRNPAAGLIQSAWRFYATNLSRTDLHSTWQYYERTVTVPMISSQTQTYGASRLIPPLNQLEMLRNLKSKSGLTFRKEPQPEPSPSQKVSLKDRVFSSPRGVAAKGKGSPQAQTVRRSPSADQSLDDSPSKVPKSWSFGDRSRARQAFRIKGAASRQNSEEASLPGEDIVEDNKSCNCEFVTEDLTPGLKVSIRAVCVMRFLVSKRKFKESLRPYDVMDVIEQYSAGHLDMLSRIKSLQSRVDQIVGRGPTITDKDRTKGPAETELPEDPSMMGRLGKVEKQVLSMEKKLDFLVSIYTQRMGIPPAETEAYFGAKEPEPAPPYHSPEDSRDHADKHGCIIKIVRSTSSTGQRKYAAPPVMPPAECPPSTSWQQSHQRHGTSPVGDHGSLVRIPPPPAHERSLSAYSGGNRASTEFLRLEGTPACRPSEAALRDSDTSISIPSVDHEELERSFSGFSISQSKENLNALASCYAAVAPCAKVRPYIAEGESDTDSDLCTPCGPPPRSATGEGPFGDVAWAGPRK
KCNQ2 pot: enhances the rat KCNQ2 potassium channel; O88943; 310,000 compounds, 0.54% hits; CHO-K1 KCNQ2, FluxOR thallium flux fluorescence; stronger effect = higher value; B-score at 10 µM;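 active = fluorescence ratio B-score at least 3 SD of library B-scores, with initial fluorescence B-score within 3 of them, cut at about 5.3 in these data; same plate scores as AID 2156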;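 note: B-score of peak minus minimum over baseline fluorescence ratio after K+ and Tl+ stimulus; positive B-score means potentiation of KCNQ2 with more thallium influx and brighter signal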
The depositor's hits bear a star; i = inactive; nt = no result shown. Rows were chosen to be rich in hits. Some 1.6% of all compounds tested hit in one or more screens of this group.

SMILES | KCNQ2 inh | KCNQ2 pot
O=C(Nc1ccc(F)cc1F)c1sccc1SCc1cccc(C(F)(F)F)c1 | -5.9* | -5.9
COc1ccc(N2CCC(CNC(=O)Nc3ccc(C)c(C)c3)C2)cc1 (centres undefined) | i | 1.2
CSCC[C@H](NC(=O)CC(C)(C)C)c1nc2ccccc2[nH]1 | i | nt
Cc1ccc(CNC(=O)c2cc3ccccc3oc2=O)cc1 | i | 0.41
Cc1cc(NCc2ccccn2)n2ncc(-c3ccc(Cl)cc3)c2n1 | i | 0.08
CC(=O)N1CCC(C(=O)c2ccc(Cl)cc2)CC1 | i | nt
CN(C)C(CNC(=O)c1cc(S(=O)(=O)N(C)Cc2ccccc2)ccc1Cl)c1ccco1 (centres undefined) | i | nt
COC(=O)Cc1ccc(N(Cc2ccccc2F)S(=O)(=O)c2ccc(Cl)cc2)cc1 | -8.2* | -8.2
Cc1cccc2c1-c1sc(C(=O)N3CCc4ccccc4C3)cc1CO2 | -5.6* | -5.6
Cc1ccc(O)c(Nc2c3ccccc3nc3ccccc23)c1 | -5.6* | -5.6
CCOC(=O)c1cnc2c(OC)cccc2c1N1CC(C)CC(C)C1 (centres undefined) | i | 1.2
Cc1cc(C(C)(C)C)cc(S(=O)(=O)NCCc2ccncc2)c1C | i | 1.4
CCC[C@@H](CNC)NC[C@H](Cc1ccccc1)NCCCCc1ccccc1 | -6* | -6
CC(C)=CCc1c(O)cc2c(c1O)C(=O)CC(c1ccccc1)O2 (centres undefined) | i | 1
O=C(c1cc2cc(Cl)ccc2[nH]1)N1CCN(c2ccccn2)CC1 | i | 0.25
NS(=O)(=O)c1ccc(NS(=O)(=O)c2ccc(C3CNC(=O)C3)cc2)cc1 (centres undefined) | i | nt
COc1cc(OC)cc(N(C(=O)CNC(=O)c2ccco2)C(C(=O)NCC2CCCO2)c2ccccc2)c1 (centres undefined) | i | nt
CSCCC(NS(=O)(=O)c1ccccc1F)C(=O)OCc1ccccc1Cl (centres undefined) | -6.2* | -6.2
CN1/C(=C\C=O)C(C)(C)c2ccccc21 | i | 1.5
COc1ccccc1NC(=O)C(=O)NCC(c1ccco1)N1CCc2ccccc2C1 (centres undefined) | i | nt
CCOC(=O)c1ccc(S(=O)(=O)N2CCN(CC(=O)NC(=O)NC3CCCCC3)CC2)cc1 | -5.6* | -5.6
COc1ccc(NC(=O)CN2CCN(c3c(C)cc(C)cc3C)CC2)cc1 | i | nt
CC(C)C/C=C1\CCc2c([nH]c3ccccc23)C1=O | i | 2.2
COc1ccccc1OCCCOc1c(Cl)cc(C)cc1Cl | i | 0.23
COc1cccc(/C=N/NC(=O)c2nc(-c3ccccc3)cc(-c3ccccc3)n2)c1 | -6.9* | -6.9
SMILES | KCNQ2 inh | KCNQ2 pot
COc1ccccc1NC(=O)C1CCCN(S(=O)(=O)c2ccc3c(c2)CC(C)N3C(C)=O)C1 (centres undefined) | i | nt
COC(=O)C1CN(C(=O)COc2ccc(Cl)cc2C)c2ccccc2O1 (centres undefined) | -7* | -7
Cc1ccc(C(=O)O/N=C(\N)c2ccc(Br)cc2)cc1C | i | 0.55
COCc1ccc(C(=O)NC2CCCN(Cc3ccccc3F)C2)o1 (centres undefined) | i | nt
COc1ccc(S(=O)(=O)N2CCC(C(N)=O)CC2)cc1C(=O)N1CCCCCC1 | i | nt
O=C(C1=C(O)C(=O)N(CC2CCCO2)C1c1cccc(Cl)c1)c1ccco1 (centres undefined) | i | 1.2
CC(C)OC(=O)/C(=C\c1cccc2ccccc12)NC(=O)c1ccccc1 | i | nt
CCN(CCn1cccn1)C(=O)C1CCC(=O)N(CCN2CCOCC2)C1 (centres undefined) | i | nt
O=C(NC(=S)Nc1ccc(CN2CCCCC2)cc1)c1cccc(OCc2ccccc2)c1 | -6* | -6
COC(=O)C(CC(=O)c1ccc(Cl)cc1)c1ccc(C(C)C)cc1 (centres undefined) | -5.9* | -5.9
CC(C)[C@H](NC(=O)OCc1ccccc1)C(=O)OCC(=O)Nc1ccc(N2CCOCC2)cc1 | i | 0.59
COc1ccc2nc(/N=C/c3c(C)[nH]n(-c4ccc(C)cc4C)c3=O)sc2c1 | i | 20*
CCC(C)(C(=O)NC1CCCC1)N(C)C(=O)c1ccccn1 (centres undefined) | i | nt
COc1cccc(/C=N/NC(=O)Cn2cnc3c2c(=O)n(C)c(=O)n3C)c1OC | i | 0.01
CN(CCCCOc1ccc(F)cc1)Cc1ccccc1 | i | 1
CN1CCC(=O)N([C@H](COc2ccccc2)Cc2ccccc2)CC1 | i | 0.2
N#CC[C@H](c1ccccc1)N1CCN(Cc2ccccc2)CCC1=O | i | 0.17
CC(=O)Nc1ccc(NC(=O)C(C)OC(=O)C2CCN(S(=O)(=O)c3ccc4c(c3)OCCO4)CC2)cc1 (centres undefined) | i | nt
Cc1ccccc1N1CCN(c2ncnc3c2cnn3Cc2ccc(Cl)cc2)CC1 | -5.7* | -5.7
O=c1c2c(nc(NCCO)n1CC1CCCCC1)-c1ccccc1CC21CCCC1 | -8.8* | -8.8
COC(=O)c1ccc(CC(=O)c2ccc(O)cc2O)o1 | -5.8* | -5.8
CCOc1ccc(N(CC(=O)NN=C2CCN(C)CC2)S(=O)(=O)c2ccc(Br)cc2)cc1 | i | 0.82
COc1ccc(CNC(=O)CN(C)S(=O)(=O)c2ccc(Cl)cc2)cc1 | i | nt
Cc1cc(C)c(S(=O)(=O)N2CCCC(C(=O)NCc3ccncc3)C2)c(C)c1 (centres undefined) | i | 1.1
CC(C)CNS(=O)(=O)c1ccc(CCC(=O)NCCc2ccccc2)cc1 | i | 0.85
SMILES | KCNQ2 inh | KCNQ2 pot
Cc1ccccc1OCCCC(=O)Nc1ccc(S(=O)(=O)Nc2onc(C)c2C)cc1 | i | nt
COc1cc(C(C[N+](=O)[O-])c2c(N)n(C)c(=O)n(C)c2=O)ccc1O (centres undefined) | i | nt
CC(C)(C)OC(=O)NCCCCCc1nnc(SCc2ccc(F)cc2)o1 | i | nt
COc1ccc(-c2nn(-c3ccccc3)cc2C(=O)NC(=S)Nc2cc(Cl)ccc2Cl)cc1 | -7.7* | -7.7
CC(C)(C)N(Cc1ccccc1)C(=O)COc1cccnc1[N+](=O)[O-] | i | nt
Cc1cccc(OCC(=O)Nc2ccccc2C(F)(F)F)c1 | i | nt
CC1(c2nnc(-c3cccc(Cl)c3)o2)CC(c2c(Cl)cccc2Cl)=NO1 (centres undefined) | -5.6* | -5.6
CC(C)(C)CN1CCC(Oc2cccc(C(=O)N3CCC[C@H]3CO)c2)CC1 | i | 0.51
CCOC(=O)C(Cc1ccccc1)(Cc1ccccc1)C(C)=O | -6.4* | -6.4
C/C(CCC(=O)O)=N/Nc1ccc([N+](=O)[O-])cc1[N+](=O)[O-] | i | 1.6
O=C(COC(=O)CCSc1ccc(Cl)cc1)NCCc1ccccc1 | i | nt
Cc1ccc(CN2CCN(/N=C/c3cccn3C)CC2)c(C)c1 | i | nt
CC(C)C1=CC2=CCC3C(C)(C(=O)O)CCCC3(C)C2CC1 (centres undefined) (tested in a mixture with another compound) | -5.8* | -5.8
COc1ccc(C(CNC(=O)c2oc3ccc(OC)cc3c2C)N2CCCC2)cc1 (centres undefined) | i | nt
Clc1cccc(Cl)c1COn1nnc2ccccc21 | i | nt
COc1ccc(NC(=O)CC2C(=O)N(C)C(=S)N2CCc2ccc(F)cc2)cc1 (centres undefined) | i | nt
Cc1cc(C)c2sc(N(CCCN(C)C)C(=O)c3ccc(S(=O)(=O)N4CCCc5ccccc54)cc3)nc2c1 | -7.7* | -7.7
Cc1ccc(NCCC(=O)c2cccs2)cc1Cl | i | nt
COCCN(C(=O)c1snc(C(N)=O)c1N)C(C(=O)NC1CCCCC1)c1ccc(F)cc1 (centres undefined) | i | nt
Cc1nc(C(=O)Nc2cc(Cl)ccc2Cl)nn1-c1cc(OC(C)C)c(Cl)cc1Cl | -6.4* | -6.4
COc1cc2c(cc1OC)C(C)N(S(=O)(=O)c1cccs1)CC2 (centres undefined) | i | 1.2
NC(=O)c1ccc(CSc2nc3ccccc3s2)cc1 | i | 0.88
